# Hits are enriched below; roughly 3% of the tested compounds scored in any of these assays.
# MITF act: MITF TRPM1 promoter activation in melanoma cells; SK-MEL-5 TRPM1-promoter luciferase, 24 h; % of positive control, neutral wells = 0; activation, % at 12.5 µM; hit rate 0.75% among 300,000; AID 588334;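 active means mean activation of at least 80% with every replicate also reaching 80%; inconclusive means mean reaches 80% but some replicate falls short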;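 further: 0% = neutral control wells and 100% = parthenolide positive control wells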
# Wnt act: activates Wnt/beta-catenin signaling in a reporter cell assay | activation, % at 9.35 µM | hit rate 1.2% among 300,000 | AID 743398 | activator, plate reader; in the data active means activation above about 30%, passing the limit was not always enough; inconclusive means no clear call, values can overlap the other calls;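 further: 0% = neutral control wells and 100% = positive control wells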
# C2C12 statin: suppression of simvastatin myotoxicity | rescue of ATP level, % at 7.49 µM | hit rate 0.78% among 330,000 | AID 602340 | C2C12 myotubes + simvastatin, ATP luminescence, 48 h; scaled: DMSO 0, geranylgeraniol control 100;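 active means mean ATP rescue above about 67%, or every replicate alone reaching that limit, limit read from the data, passing the limit was not always enough; inconclusive means no clear call, values can overlap the other calls; inactive means mean under the limit and some replicate under it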;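 further: myotubes were challenged with 10 µM simvastatin during compound exposure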
# esBAF inh: SWI/SNF esBAF complex inhibition; mouse ES cells, Bmi1-luciferase knock-in reporter, 24 h; 100% = twice the neutral-well signal; reporter increase, % at 12.5 µM; hit rate 2% among 350,000; in the data active means activation above about 40%; inconclusive means no clear call, values can overlap the other calls;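 further: 0% = median of the plate's neutral control wells and 100% = double that signal; a rise in the Bmi1 reporter signal indicates esBAF inhibition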
# esBAF Ring1 qPCR: de-represses Ring1 in mouse ESCs, confirming esBAF inhibition. shares compounds with esBAF inh. mouse ESC E14, Ring1 mRNA RT-qPCR fold change. fold change at 33 µM. 550 tested, under 10 active. AID 743176;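 active means Ring1 gene expression raised more than 2-fold over untreated cells in both replicates at either tested dose; inconclusive means only one replicate above 2-fold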;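 further: Ring1 transcript normalised to actin housekeeping signal by TaqMan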
# Fgf4 repress: confirmation of esBAF inhibitors: Fgf4 repression in mouse ESCs; shares compounds with esBAF inh; mouse ESC E14, Fgf4 mRNA qPCR fold change; stronger effect = lower value; Fgf4 expression fold change at 33 µM; hit rate 4% among 550;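 active means Fgf4 expression under 0.8 fold of control in both repeat measurements at one or both tested doses; inconclusive means under 0.8 fold in just a single repeat measurement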;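 further: Fgf4 transcript normalised to actin in duplex TaqMan qPCR; cells exposed to compound for 24 h before lysis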
# Bmi1 derepress: de-represses Bmi1 in mouse ESCs, confirming esBAF inhibition. mouse ESE14 ES cells, Bmi1 mRNA qPCR fold; stronger effect = higher value. fold change at 33 µM. AID 743180. 550 tested, under 10 active. shares compounds with esBAF inh;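 active means Bmi1 expression fold change above 6 at either tested concentration, seen in replicate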
# A549 tox SP: A549 cell cytotoxicity. shares compounds with esBAF inh. plate reader. cell viability change % (negative = cytotoxic), % at 25 µM, hits read low. 550 tested, under 10 active; call rule not given here
# HepG2 cytotox SP: cytotoxicity in HepG2 cells; plate reader; stronger effect = lower value; activity change, negative = inhibition, % at 25 µM; shares compounds with esBAF inh; hit rate 4% among 550; in the data active means activity change below about -50%
# HEK293 cytotox SP: cytotoxicity in HEK293 cells; shares compounds with esBAF inh; plate reader; activity change, negative = inhibition, % at 25 µM, hits read low; hit rate 3% among 550; in the data active means activity change below about -38%, passing the limit was not always enough
# * marks the source's active call; other numbers are inactive results; ? = inconclusive; · = no result given.
SMILES,MITF act,Wnt act,C2C12 statin,esBAF inh,esBAF Ring1 qPCR,Fgf4 repress,Bmi1 derepress,A549 tox SP,HepG2 cytotox SP,HEK293 cytotox SP
CC(=Nc1ccccc1O)c1sc2ccccc2c1O,49,86*,17,83*,0.81,1.1,2.2,-10,-9,1
Clc1ccc(N/N=C/c2cccnc2)cc1,?,·,14,70*,1.1,0.96,1.8,0,-11,-12
CCOc1cc(Br)c(COc2ccc(C)nc2[N+](=O)[O-])cc1OCC,-6,0,-5,-7,·,·,·,·,·,·
O=C(CC(NC(=O)OCc1ccccc1)c1nn[nH]n1)OCc1ccccc1 (stereo unspecified),·,15,1,75*,1.3,0.97,1.5,-9,-17,-3
O=C(c1cc2c(s1)-c1ccccc1OC2)N1CCc2ccccc2C1,12,0,-8,7,·,·,·,·,·,·
C[C@@H]1CN([C@@H](C)CO)C(=O)c2cc(C#CCN(C)C)cnc2O[C@H]1CN(C)C,·,·,4,0,·,·,·,·,·,·
COc1ccc(C(c2nnnn2CC2CCCO2)N2CCN(c3ccccc3)CC2)cc1 (stereo unspecified),5,·,5,-4,·,·,·,·,·,·
COc1cc2ccccc2cc1C(=O)Nc1ccc(Br)cn1,62,8,-22,86*,0.99,0.91,1.4,2,3,0
CC=Cc1ccc2n(c1=O)C[C@H]1[C@H](CO)[C@@H](C(=O)NC3CCC3)N(S(C)(=O)=O)[C@@H]21 (mixture of isomers),·,·,-6,-4,·,·,·,·,·,·
O=C(C[C@@H]1CC[C@H](NC(=O)CC2CC2)[C@@H](CO)O1)NCc1ccc(-c2ccccc2)cc1,·,·,5,-2,·,·,·,·,·,·
C/C(=N\Nc1ccc([N+](=O)[O-])cc1)c1ccc(O)cc1,65,11,·,·,·,·,·,·,·,·
Cc1ccc(NC(=O)CN2C(=O)N/C(=C/c3ccccc3OCc3cccc(C(=O)O)c3)C2=O)cc1,59,11,-4,39,1.2,0.84,1.2,-8,0,-7
Cc1sc(NC(=O)c2cccs2)nc1-c1ccccc1,·,47*,0,64*,2.5*,0.96,2.5,-5,12,10
O=C(/C=C/c1ccccc1)Nc1cccc(C(=O)NCc2ccccc2)c1,·,0,·,·,·,·,·,·,·,·
C[C@@H]1CN([C@@H](C)CO)S(=O)(=O)c2ccc(-c3cncnc3)cc2O[C@@H]1CN(C)C(=O)c1cccc(F)c1,·,·,10,-1,·,·,·,·,·,·
Cn1cc(Br)c(C(=O)NNC(=O)Cc2ccc(Cl)cc2)n1,4,-1,-3,4,·,·,·,·,·,·
COC(=O)c1ccc2[nH]c(C(C)(C)O)c(C)c2c1,75,20,3,57*,1.4,1,1.4,-1,-14,-4
CO[C@H](C(=O)N(C)C[C@H]1OCc2ccccc2-c2ccccc2C(=O)N([C@@H](C)CO)C[C@H]1C)c1ccccc1,·,·,-3,7,·,·,·,·,·,·
Cc1ccc(OCc2cc(C(=O)N(C)CCc3ccccn3)no2)cc1C,73,22,7,87*,1,1,1.2,-6,-23,-12
Clc1ccc(-c2cn3cccnc3n2)cc1Cl,59,17,10,73*,1,1.3,0.92,12,-25,3
C[C@@H]1CN([C@H](C)CO)C(=O)c2cccc(N(C)C)c2O[C@H]1CN(C)S(=O)(=O)c1ccc(Cl)cc1,·,·,-7,0,·,·,·,·,·,·
COc1ccccc1CCC(=O)Nc1nc2ccccc2[nH]1,80,31*,-18,61*,1.1,0.38*,6.9*,-2,-11,16
O=C(NCCO)c1cccc(-c2cnc3c(Nc4cccc(OC(F)(F)C(F)F)c4)nccn23)c1,·,0,-2,71*,1.2,?,2.4,10,-20,-2
Cc1cnc(NC(=O)CCc2ccccc2)s1,39,10,-37,18,·,·,·,·,·,·
O=C(NCCc1ccc(Cl)cc1)c1n[nH]c2ccccc12,50,2,·,·,·,·,·,·,·,·
